From PubChem BioAssay come the findings set out here.

The target of assay [1] is ATP-dependent translocase ABCB1 (Homo sapiens) (UniProt P08183). The assay is described as follows: P-glycoprotein substrate transport blockade – cell-based (AID 377; in the data active = fluorescence slope change above about 50%). Particulars: MDR1-expressing cells, fluorescent substrate accumulation slope; stronger effect = higher value; concentration not given here.
Assay [2] is described as follows: compounds altering viability of human ES cells (AID 493140; call rule not given here;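 also: cells exposed to compounds for four days before counting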). Particulars: human embryonic stem cell survival screen; stronger effect = higher value.
Assay [3] is described as follows: P. berghei load reduction in hepatocytes – cell-based, HepG2, luciferase luminescence, HepG2 viability, primary screen (AID 624349; in the data active = parasite load remaining mostly below about 12%, no sharp cut-off; inactive = mostly above about 10%;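 also: 100% = mean of DMSO negative control wells on the same plate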). Particulars: P. berghei liver stage in HepG2, luciferase luminescence, concentration not given here; parasite load remaining: stronger effect = lower value; viability: measured here: HepG2 viability without parasites.
Assay [4] in a line: Wnt pathway potentiators raising nuclear beta-catenin – imaging, WNT3A-conditioned medium, mouse C2C12, NPC library, primary screen (AID 1117326; in the data active = nuclear beta-catenin stimulation mostly above about 4.2%, no sharp cut-off; inactive = mostly below about 10%). Particulars: stronger effect = higher value.
Assay [5] is described as follows: stimulators of insulin release from INS-1E, primary screen, cell-based, 5 mM glucose, NPC library (AID 1117329;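 active = compound raises insulin release from rat beta cells at 5 mM glucose, no numeric limit stated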). Particulars: rat INS-1E insulin secretion, at 10 µM, stronger effect = higher value.
Assay [6] can be described thus: growth inhibition of GSK3B-pretreated HCT116 cells – cell-based, CellTiter-Glo, 0.2 to 20 µM (AID 1117336;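 active = compounds lowering colon cancer cell viability after pretreatment blocking the GSK3B kinase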). Particulars: HCT116 viability after GSK3B inhibitor, at 20 µM, stronger effect = higher value. On the technique in general: ATP-based viability assays read luminescence as a measure of living cells.
Assay [7] can be described thus: inhibition of endothelial tube formation, primary screen, imaging, VEGF stimulated, CD31 staining, tube area, NPC library (AID 1117340;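 active = compound that reduces growth-factor-driven endothelial tube area in a mixed cell culture, no cutoff stated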). Particulars: VEGF-stimulated ADSC/ECFC co-culture, at 10 µM, stronger effect = higher value.
The nature of assay [8]: GLP1 release stimulators, primary, NCI-H716, NPC library (AID 1117341;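 active = compound raises GLP1 secretion from the human gut endocrine cells, with no numeric limit stated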). Particulars: NCI-H716 cells, at 10 µM, stronger effect = higher value.
Assay [9] in a line: HCT116 colon cancer cell growth inhibition, primary screen, CellTiter-Glo luminescence, NPC library (AID 1117342;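 active = compounds that lower survival of HCT116 colon cancer cells in the luminescence readout, no numeric limit stated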). Particulars: at 20 µM (top of the series).
Assay [10] can be described thus: reduced SW480 viability measured with CellTiter-Glo, NPC library, primary (AID 1117343;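 active = compounds that lower viability of the colon cancer cells in the luminescence readout, with no numeric limit stated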). Particulars: CellTiter-Glo luminescence; at 20 µM (top of the series) unless noted.
The nature of assay [11]: NPC library primary testing for decreased DLD-1 cell viability via CellTiter-Glo (AID 1117346;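 active = compounds that lower survival of DLD-1 colon cancer cells in the luminescence readout, no cutoff given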). Particulars: DLD-1 viability, CellTiter-Glo luminescence; at 20 µM (top of the series).
Assay [12] can be described thus: viability loss with induced miR-34 in A549 – imaging, A549 dox-inducible miR-34, nuclei and caspase counts, primary screen (AID 1347080). Particulars: A549 miR-34 inducible, Hoechst nuclei count, 48 h.
Assay [13] can be described thus: MELAS cybrid and Rieske KO viability enhancers – cell-based, MELAS cybrids, Rieske KO mouse fibroblasts, CellTiter-Glo, primary screen (AID 1508586;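 active = mean z-score across replicates of 1.96 or higher in either the MELAS or the Rieske mutant cell line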;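 also: z relative to plate mean and SD of compound and empty wells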). Particulars: low glucose.
Assay [14] has as its target Mitogen-activated protein kinase 7 (Homo sapiens) (UniProt Q13164). The assay is described as follows: Gal4-ERK5 driven luciferase induction – cell-based, HTS, primary screen (AID 1508626;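 active = luciferase signal above three times the same-plate solvent-only control wells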;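 also: luciferase driven by Gal4-ERK5 fusion binding five Gal4 sites before minimal TATA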). Particulars: HeLa Gal4-ERK5 transactivation, 18 h, at 5 µM, stronger effect = higher value.
Assay [15] has as its target NAD(+) hydrolase SARM1 (Homo sapiens) (UniProt Q6SZW1). The assay can be described thus: blocking NAD cleavage by SARM1 SAM-TIR – cell lysate, NAD-Glo luminescence (AID 1508614;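 active = compound whose remaining NAD level is above about 45 nM, limit read from the data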;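 also: higher remaining NAD means stronger inhibition of SARM1 NADase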). Particulars: SAM-TIR HEK293T lysate NADase, at 1 µM, stronger effect = higher value.
Assay [16] is described as follows: galactose survival enhancers in mitochondrial complex I cybrids – cell-based, galactose medium, ATP luminescence, primary screen (AID 1645843;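 active = z-score of at least 1.8 in each of two replicates, scored against plate mean and spread of sample wells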;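 also: positive z means more ATP and so rescue of galactose-driven cybrid death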). Particulars: complex I mutant cybrid cells, 72 h, stronger effect = higher value.
The mark [17] stands for this setting: stronger effect = lower value, cell number ratio, induced over uninduced.
Setting [18] is: measured here: relative caspase fold change +Dox/-Dox.
Where [19] appears, read: measured here: total cells with miR-34 induction, stronger effect = lower value.
Where [20] appears, read: measured here: total cells without miR-34 induction.
Setting [21] is: MELAS cybrid survival, CellTiter-Glo 48 h, stronger effect = higher value.
[22] abbreviates: Rieske KO mouse fibroblast survival, CellTiter-Glo 72 h.

Where “and” joins values, the source holds several entries; their conditions need not be identical. Equal values may be shown once. Results filed as inconclusive are left out. Calls of active or inactive are those of the source.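 The calls were made as follows, unless noted: active = compounds whose cell count with miR-34 switched on is under 0.7 times the count with it off; inactive = the rest.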

Sequence of Mitogen-activated protein kinase 7 (Homo sapiens) (Q13164 whole entry, looked up, the tested form may be a part): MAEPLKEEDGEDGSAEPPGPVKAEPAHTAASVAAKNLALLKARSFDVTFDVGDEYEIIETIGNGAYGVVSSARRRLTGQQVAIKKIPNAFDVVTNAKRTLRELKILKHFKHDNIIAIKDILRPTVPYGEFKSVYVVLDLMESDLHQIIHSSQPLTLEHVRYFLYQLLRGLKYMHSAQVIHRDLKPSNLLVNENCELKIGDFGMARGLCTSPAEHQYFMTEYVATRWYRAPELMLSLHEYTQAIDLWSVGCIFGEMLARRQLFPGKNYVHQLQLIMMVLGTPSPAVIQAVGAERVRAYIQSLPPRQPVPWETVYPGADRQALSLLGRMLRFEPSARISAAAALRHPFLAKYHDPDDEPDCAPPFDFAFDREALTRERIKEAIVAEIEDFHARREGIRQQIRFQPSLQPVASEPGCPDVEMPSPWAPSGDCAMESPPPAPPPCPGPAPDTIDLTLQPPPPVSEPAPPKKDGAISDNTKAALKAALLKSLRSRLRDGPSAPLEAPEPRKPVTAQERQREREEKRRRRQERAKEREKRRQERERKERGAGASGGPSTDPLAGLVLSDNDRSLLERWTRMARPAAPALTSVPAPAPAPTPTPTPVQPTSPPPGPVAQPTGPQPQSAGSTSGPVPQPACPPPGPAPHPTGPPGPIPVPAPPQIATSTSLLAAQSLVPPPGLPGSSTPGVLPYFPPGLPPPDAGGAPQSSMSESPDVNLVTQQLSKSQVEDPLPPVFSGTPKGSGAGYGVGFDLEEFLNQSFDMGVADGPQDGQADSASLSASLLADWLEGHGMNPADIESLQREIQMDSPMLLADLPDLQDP
Sequence of ATP-dependent translocase ABCB1 (Homo sapiens) (P08183 whole entry, looked up): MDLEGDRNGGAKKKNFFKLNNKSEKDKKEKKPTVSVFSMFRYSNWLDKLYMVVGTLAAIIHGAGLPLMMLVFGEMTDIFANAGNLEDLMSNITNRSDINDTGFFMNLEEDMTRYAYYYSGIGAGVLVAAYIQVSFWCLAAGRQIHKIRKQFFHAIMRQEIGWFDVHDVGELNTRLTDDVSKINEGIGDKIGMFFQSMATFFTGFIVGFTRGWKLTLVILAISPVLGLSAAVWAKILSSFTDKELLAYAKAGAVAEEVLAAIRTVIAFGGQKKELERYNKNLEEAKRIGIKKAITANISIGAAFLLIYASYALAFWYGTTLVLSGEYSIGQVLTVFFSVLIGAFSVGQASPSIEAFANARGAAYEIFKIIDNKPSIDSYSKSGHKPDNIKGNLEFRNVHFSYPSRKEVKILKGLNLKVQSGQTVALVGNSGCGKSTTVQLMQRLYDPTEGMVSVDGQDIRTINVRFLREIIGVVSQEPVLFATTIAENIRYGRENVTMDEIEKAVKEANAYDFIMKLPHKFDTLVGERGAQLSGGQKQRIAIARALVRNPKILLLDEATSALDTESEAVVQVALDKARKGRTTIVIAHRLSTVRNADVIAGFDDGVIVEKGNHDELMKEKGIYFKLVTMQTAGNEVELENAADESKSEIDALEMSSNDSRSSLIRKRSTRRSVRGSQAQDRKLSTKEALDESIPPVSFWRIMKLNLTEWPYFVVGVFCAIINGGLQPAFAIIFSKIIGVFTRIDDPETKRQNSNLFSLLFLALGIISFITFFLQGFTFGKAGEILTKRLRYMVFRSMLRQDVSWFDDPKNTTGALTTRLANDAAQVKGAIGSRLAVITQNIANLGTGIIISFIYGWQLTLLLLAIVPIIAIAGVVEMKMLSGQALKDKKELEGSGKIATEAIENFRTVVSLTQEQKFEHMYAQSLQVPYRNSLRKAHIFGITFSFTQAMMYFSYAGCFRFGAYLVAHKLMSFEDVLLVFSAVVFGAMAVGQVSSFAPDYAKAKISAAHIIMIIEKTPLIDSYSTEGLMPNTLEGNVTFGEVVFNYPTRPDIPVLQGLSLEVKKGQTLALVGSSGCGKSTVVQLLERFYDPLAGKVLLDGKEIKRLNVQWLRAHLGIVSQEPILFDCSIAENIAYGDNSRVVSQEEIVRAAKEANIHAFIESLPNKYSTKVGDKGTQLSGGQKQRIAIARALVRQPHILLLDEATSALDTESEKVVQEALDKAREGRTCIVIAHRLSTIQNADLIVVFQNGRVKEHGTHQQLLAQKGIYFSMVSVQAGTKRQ
Sequence of NAD(+) hydrolase SARM1 (Homo sapiens) (Q6SZW1 whole entry, looked up): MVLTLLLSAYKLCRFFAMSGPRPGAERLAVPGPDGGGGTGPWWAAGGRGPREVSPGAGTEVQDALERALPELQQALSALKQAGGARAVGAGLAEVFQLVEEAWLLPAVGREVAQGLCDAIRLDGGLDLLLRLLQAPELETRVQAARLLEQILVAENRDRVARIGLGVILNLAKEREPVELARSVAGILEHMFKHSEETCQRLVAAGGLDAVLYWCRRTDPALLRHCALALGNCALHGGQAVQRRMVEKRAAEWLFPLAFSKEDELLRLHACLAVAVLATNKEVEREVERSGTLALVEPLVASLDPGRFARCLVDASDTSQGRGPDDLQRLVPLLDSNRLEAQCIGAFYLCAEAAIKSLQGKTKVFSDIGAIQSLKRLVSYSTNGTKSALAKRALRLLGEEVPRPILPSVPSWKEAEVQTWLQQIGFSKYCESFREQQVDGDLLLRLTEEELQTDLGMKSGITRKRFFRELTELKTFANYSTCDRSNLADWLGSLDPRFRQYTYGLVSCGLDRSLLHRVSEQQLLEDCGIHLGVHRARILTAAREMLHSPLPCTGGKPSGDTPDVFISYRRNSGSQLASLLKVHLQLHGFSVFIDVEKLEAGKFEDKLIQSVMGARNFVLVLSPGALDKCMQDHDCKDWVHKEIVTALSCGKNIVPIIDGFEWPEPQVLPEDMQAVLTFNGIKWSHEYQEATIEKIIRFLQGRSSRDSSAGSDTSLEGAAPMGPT

As to `C[C@H](NCCc1ccc(O)cc1)[C@H](O)c1ccc(O)cc1`, the fluorescence slope change in assay [1] was 27.4% (inactive). Besides, the survival in assay [2] is 5.58 (inactive). Besides, the parasite load remaining in [3] is 80.4% (inactive) and 86.8% (inactive). In addition, the viability – broadly, a read-out of living cells in per cent, often relative to untreated cells – in assay [3] was 111% and 73.3%. In addition, the nuclear beta-catenin stimulation in assay [4] (at 10 µM) was -1.4% (inactive); in [4] (stimulation, at 2 µM), -0.2%. The insulin secretion stimulation in assay [5] was 4.3% (inactive). For the same compound, the viability decrease in assay [6] is -8.6% (inactive). In assay [7], the tube area decrease was 5.1% (inactive). The GLP1 secretion stimulation in assay [8] was -4.3% (inactive). In addition, the inhibition of viability in [9] is 4.7% (inactive). Besides, the viability decrease (inhibition) in assay [10] was 0.4% (inactive); in assay [11], -16.7% (inactive). Further, the fold change is 0.881 (inactive) and 0.9 (inactive) in assay [12] (setting [17]); 1.49 and 0.723 in [12] (setting [18]). Also, the cell count in assay [12] (setting [19]) was 8830 and 9090; in [12] (setting [20]), 10000 and 10100. For the same compound, the z-score in assay [13] (setting [21]) is -0.276 (inactive) and 0.441 (inactive); in assay [13] (setting [22]), -0.155 and 0.32. Besides, the luciferase signal in assay [14] is 96 AU (inactive).

On to `C#CC1(O)CC[C@H]2[C@@H]3CCC4=CCCC[C@@H]4[C@H]3CC[C@@]21C` (stereo partly specified), for which, in assay [1], the fluorescence slope change is 88.5% (active). In addition, the parasite load remaining in assay [3] was 25.2% (inactive) and 119% (inactive). Moreover, in assay [3], the viability was 48.4% and 91.7%. In addition, the nuclear beta-catenin stimulation in assay [4] (at 10 µM) is 0.9% (inactive); in [4] (stimulation, at 2 µM) it was 0.1%. Also, the insulin secretion stimulation in [5] is 16.9% (inactive). The viability decrease in assay [6] is 110% (active). Further, the tube area decrease in assay [7] was 14.7% (inactive). The GLP1 secretion stimulation in assay [8] was 20.3% (active). Also, the inhibition of viability in assay [9] was 113% (active). For the same compound, the viability decrease (inhibition) in assay [10] was 132% (active); in assay [11] it was 102% (active). Besides, the fold change is 0.949 (inactive) in assay [12] (setting [17]) and 1.31 in assay [12] (setting [18]). Also, the cell count in assay [12] (setting [19]) was 8290; in assay [12] (setting [20]) it was 8740. Further, the z-score in assay [13] (setting [21]) is 0.595 (inactive); in [13] (setting [22]), 0.485. In addition, the luciferase signal in assay [14] is 80 AU (inactive).

On to `CC1(C)[C@@H](OC(=O)CCC(=O)O)CC[C@]2(C)[C@H]3C(=O)C=C4[C@@H]5C[C@@](C)(C(=O)O)CC[C@]5(C)CC[C@@]4(C)[C@]3(C)CC[C@@H]12`, for which, in assay [1], the fluorescence slope change was 123% (active). Besides, in [2], the survival is 4.33 (inactive). The parasite load remaining in assay [3] is 77.3% (inactive). Further, the viability in assay [3] amounted to 94.7%. Also, the nuclear beta-catenin stimulation in [4] (at 10 µM) is 4.8% (inactive); in assay [4] (stimulation, at 2 µM), 1.3%. Besides, the insulin secretion stimulation in assay [5] is -1% (inactive). The viability decrease in assay [6] was 50.3% (active). The tube area decrease in [7] was 15.3% (inactive). The GLP1 secretion stimulation in [8] is 2.7% (inactive). Also, in assay [9], the inhibition of viability is 43.6% (inactive). The viability decrease (inhibition) in [10] was 15.1% (inactive); in assay [11] it was 35.6% (inactive). Further, the fold change is 0.87 (inactive) in assay [12] (setting [17]) and 1.72 in assay [12] (setting [18]). Moreover, the cell count in assay [12] (setting [19]) is 9330; in [12] (setting [20]) it was 10700. In addition, the z-score in [13] (setting [21]) was 0.704 (inactive); in assay [13] (setting [22]), 0.0878. In addition, in assay [15], the remaining NAD is 10 nM (inactive). For the same compound, in assay [14], the luciferase signal was 60 AU (inactive).

On to `O=P(O)(O)OC(CO)CO`, for which the nuclear beta-catenin stimulation in assay [4] (at 10 µM) was 0.1% (inactive); in assay [4] (stimulation, at 2 µM), 0.7%. Also, in assay [5], the insulin secretion stimulation is 1.2% (inactive). Also, the viability decrease in assay [6] is 3.9% (inactive). The tube area decrease in assay [7] is 14.1% (inactive). In addition, in [8], the GLP1 secretion stimulation is -1.6% (inactive). Moreover, the inhibition of viability in assay [9] was -0.7% (inactive). Further, the viability decrease (inhibition) is -2% (inactive) in [10] and -3.3% (inactive) in assay [11]. Further, the fold change in assay [12] (setting [17]) is 0.854 (inactive); in assay [12] (setting [18]), 0.424. The cell count in assay [12] (setting [19]) was 8550; in assay [12] (setting [20]), 10000. The z-score is 0.561 (inactive) in assay [13] (setting [21]), -0.261 in assay [13] (setting [22]) and 0.385 (inactive) in [16].
